HepG2 viability – qHTS for Inhibitors of TGF-b: Cytotox Counterscreen. HepG2 CAGA-GFP viability, ATP luminescence, 18 h. Potency, µM (series often up to 46.1 µM), for the others: at the highest dose activity change, negative = cytotoxicity, most hits filed as cytotoxic. 410,000 tested, 0.76% active. AID 588856, 2011; note: potency is the fitted concentration of half-maximal effect
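CellTiter-Glo luminescence gave cytotoxicity after 18 hours at 37 degrees C. The cells were HepG2 CAGA-GFP in 1% FBS DMEM, stimulated with 500 pg/mL TGF-beta after compound addition. %Activity was normalised to no-cell wells (complete cell-killing) and DMSO (no toxicity), and curves were fitted and classified.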
DT40 TDP1 CPT – qHTS for Inhibitors of human tyrosyl-DNA phosphodiesterase 1 (TDP1): qHTS in cells in presence of CPT | chicken DT40 Tdp1-/-;hTDP1 cells + 20 nM CPT, ATP luminescence, 48 h | Potency, µM (doses to about 46.2 µM), without a hit: at the top dose activity change, negative = growth inhibition, usual class: inhibitors | 420,000 tested, 12% active; note: potency is the fitted concentration of half-maximal effect; % is set by controls: 0 for no effect and ±100 for the full control effect; nearly all actives have a fitted effect of over 55% in size
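Cell growth measured by CellTiter-Glo luminescence after a minimum 48 h, 37 C compound exposure with 20 nM CPT in Tdp1-knockout DT40 cells stably expressing hTDP1, seeded 400/well; qHTS titration format.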
DT40 TDP1 no CPT – qHTS for Inhibitors of human tyrosyl-DNA phosphodiesterase 1 (TDP1): qHTS in cells in absence of CPT. DT40 Tdp1-/- hTDP1 cells, no CPT, ATP luminescence, 48 h. Potency, µM (series often up to 46.2 µM), for inactives: top-dose activity change, negative = growth inhibition, actives largely listed as inhibitors. 420,000 tested, 15% active; note: potency is the fitted concentration of half-maximal effect; % is set by controls: 0 for no effect and ±100 for the full control effect; nearly all actives have a fitted effect of over 55% in size
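Stably hTDP1-transfected Tdp1-null chicken DT40 cells were treated with library compounds minus camptothecin and grown for at least 48 hr at 37 °C, after which cellular ATP was quantified by luminescence.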
TDP1 block – qHTS Assay for Inhibitors of Tyrosyl-DNA Phosphodiesterase (TDP1). recombinant TDP1, AlphaScreen DNA substrate cleavage. Potency, µM (top dose mostly 130 µM), inactives show top-dose activity change, negative = inhibition, actives largely listed as inhibitors. 350,000 tested, 0.28% active. AID 485290, 2010; note: potency is the fitted concentration of half-maximal effect; % is set by controls: 0 for no effect and ±100 for the full control effect; nearly all actives have a fitted effect of over 40% in size
Target sequence (Q9NUW8 whole entry, looked up): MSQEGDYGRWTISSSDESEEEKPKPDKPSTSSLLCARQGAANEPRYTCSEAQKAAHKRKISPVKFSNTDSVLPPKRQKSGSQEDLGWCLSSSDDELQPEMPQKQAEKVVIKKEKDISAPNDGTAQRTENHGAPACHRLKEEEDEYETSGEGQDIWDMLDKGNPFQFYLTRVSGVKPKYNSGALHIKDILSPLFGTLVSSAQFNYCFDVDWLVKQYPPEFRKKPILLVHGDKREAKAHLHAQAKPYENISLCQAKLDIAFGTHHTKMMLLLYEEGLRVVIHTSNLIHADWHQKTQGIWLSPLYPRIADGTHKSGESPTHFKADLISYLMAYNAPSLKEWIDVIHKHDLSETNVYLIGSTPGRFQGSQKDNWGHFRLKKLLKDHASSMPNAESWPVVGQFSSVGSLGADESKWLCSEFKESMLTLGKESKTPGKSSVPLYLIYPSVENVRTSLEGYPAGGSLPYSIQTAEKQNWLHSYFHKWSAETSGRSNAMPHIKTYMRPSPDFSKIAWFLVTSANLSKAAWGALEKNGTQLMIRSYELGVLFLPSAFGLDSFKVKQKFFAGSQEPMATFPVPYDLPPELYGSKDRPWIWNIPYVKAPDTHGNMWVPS
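Compounds were preincubated with Tdp1 (1 nM final) for 15 min at room temperature before substrate (15 nM final) started a 5 min reaction; beads (10 ug/ml final) were then added for 10 min before AlphaScreen detection.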
TGFb inhibitor – qHTS for Inhibitors of TGF-b | HepG2 CAGA-GFP TGF-b/SMAD3 reporter, GFP fluorescence, 18 h; TGF-beta stimulated, 500 pg/mL final | Potency, µM (series often up to 46.1 µM), inactives show at the top dose activity, negative = inhibition, actives largely listed as inhibitors | 410,000 tested, 1.2% active | AID 588855, 2011; note: potency is the fitted concentration of half-maximal effect; % is set by controls: 0 for no effect and ±100 for the full control effect; nearly all actives have a fitted effect of over 65% in size
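HEPG2 CAGA-GFP reporter cells (1000/well, DMEM with 1% FBS) received compounds, then recombinant TGF-beta at 500 pg/mL final for 18 hours at 37 degrees C. Per-cell GFP summed per well was normalised to unstimulated and stimulated DMSO controls before curve fitting.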
IL1B secr inh – qHTS for Inhibitors of Inflammasome Signaling: IL-1-beta AlphaLISA Primary Screen | THP-1 LPS/ATP IL-1B secretion, AlphaLISA, 16 h; active compounds read low | activity change, % at 57.5 µM | 360,000 tested, 4.7% active; in the data active = activity change below about -50%; inconclusive = mostly about -30% to -49%; note: % is set by controls: 0 for no effect and ±100 for the full control effect
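THP-1 cells pretreated 1 hr with compounds (up to 57.5 uM final), then stimulated with LPS (250 ng/mL final) plus ATP (1.25 mM final); secreted IL-1B measured by AlphaLISA after 16 hr, decreased signal indicating inhibition.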
* = called active by the depositor; [ ] = another dose, or the depositor's remark. Hits are enriched below; roughly 18% of the tested compounds scored in any of these assays. Unless noted, calls come from the whole dose curve; as a rule, active = well fitted curve in the direction sought with a large enough effect; inconclusive = small, poorly fitted or top-dose-only effect, or another doubt; inactive = no such curve, though single readings can be large; an effect the other way counts as inactive or inconclusive.

`CC(C)(C)c1ccc(C(=O)C2CCCN(C(=O)C3CCOCC3)C2)cc1` (stereo unspecified) gave HepG2 viability -14%, DT40 TDP1 CPT inconclusive, DT40 TDP1 no CPT 16µM*, TDP1 block 0%, TGFb inhibitor -6% and IL1B secr inh 26.
`CC1(c2ccc(Cl)cc2Cl)OCC(Cn2ccnc2)O1` (stereo unspecified) gave HepG2 viability -34%, DT40 TDP1 CPT 21µM*, DT40 TDP1 no CPT 23µM*, TDP1 block -1%, TGFb inhibitor 0% and IL1B secr inh 4.
For Cc1ccc(SCCC(=O)OC(C(=O)NC(N)=O)C(C)C)cc1 (stereo unspecified) the results were HepG2 viability -11%, DT40 TDP1 CPT 16µM*, DT40 TDP1 no CPT 16µM*, TDP1 block -3%, TGFb inhibitor -17% and IL1B secr inh 23.
For COc1ccc(Oc2ccc(/C=C/C(=O)c3ccc(O)cc3)cc2[N+](=O)[O-])cc1 the results were HepG2 viability -98%, DT40 TDP1 CPT inconclusive, DT40 TDP1 no CPT 15µM*, TDP1 block 11%, TGFb inhibitor 16µM* and IL1B secr inh -100*.
`CSc1nnc(C2CCN(CC(=O)Nc3ccccc3N3CCOCC3)CC2)n1C(C)C` gave HepG2 viability 0%, DT40 TDP1 CPT -4%, DT40 TDP1 no CPT -9%, TDP1 block 11%, TGFb inhibitor -1% and IL1B secr inh -10.
`COc1ccc(C(O)(C(C)C)C(CN2CCOCC2)c2ccc(Cl)cc2)cc1` (stereo unspecified) gave HepG2 viability -4%, DT40 TDP1 CPT inconclusive, DT40 TDP1 no CPT 18µM*, TGFb inhibitor inconclusive and IL1B secr inh -17.
Screening Cc1ccc(O)c(C(CC(=O)NC(C)C)c2ccccc2)c1 (stereo unspecified) returned HepG2 viability -41%, DT40 TDP1 CPT -2%, DT40 TDP1 no CPT -3%, TDP1 block 2%, TGFb inhibitor inconclusive and IL1B secr inh 0.
For CNC1=C(Cl)C(=O)c2ccncc2C1=O the results were TDP1 block 1%.
Cc1ccc(S(=O)(=O)N2CCC(C(=O)Nc3ccccc3N3CCCCC3)CC2)cc1 was read as HepG2 viability -24%, DT40 TDP1 CPT 18µM*, DT40 TDP1 no CPT inconclusive, TDP1 block 2%, TGFb inhibitor inconclusive and IL1B secr inh -17.
COc1ccc(/C=C/C(=O)c2cc3c(cc2N)OCO3)cc1 was read as HepG2 viability -66%, DT40 TDP1 CPT inconclusive, DT40 TDP1 no CPT 23µM*, TDP1 block 11%, TGFb inhibitor -11% and IL1B secr inh 0.
Screening CC(C)CNC(=O)/C(C#N)=C1\N=C(NC(=O)c2ccco2)c2ccccc21 returned HepG2 viability -1%, DT40 TDP1 CPT inconclusive, DT40 TDP1 no CPT inconclusive, TDP1 block 5%, TGFb inhibitor 11% and IL1B secr inh 0.
For CC(C)(C)S(=O)N1Cc2cc(C(=O)NCc3ccc(Oc4ccccc4)cc3)nc(-c3cccc(-c4cc5ccccc5o4)c3)c2[C@H]1CCO (stereo partly specified) the results were HepG2 viability -95%, DT40 TDP1 CPT inconclusive, DT40 TDP1 no CPT 23µM*, TGFb inhibitor inconclusive and IL1B secr inh -52*.
`CCCCN(C)CCCNC(=O)c1ccc2nc(N3CCCCC3)sc2c1` gave HepG2 viability -28%, DT40 TDP1 CPT 23µM*, DT40 TDP1 no CPT inconclusive, TDP1 block -1% and TGFb inhibitor 70%.
For CN(C(=O)COC(=O)/C=C/c1cn(-c2ccccc2)nc1-c1ccc2c(c1)OCCO2)C1CCS(=O)(=O)C1 (stereo unspecified) the results were HepG2 viability 1%, DT40 TDP1 CPT inconclusive, DT40 TDP1 no CPT 15µM*, TDP1 block 4%, TGFb inhibitor -12% and IL1B secr inh inconclusive.
CN(C)Cc1csc(NC(=O)Nc2ccccc2-c2ccccc2)n1 was read as HepG2 viability -17%, DT40 TDP1 CPT inconclusive, DT40 TDP1 no CPT inconclusive, TGFb inhibitor 10% and IL1B secr inh inconclusive.
For CCCCNC(=O)c1c(CSc2ccc(Cl)cc2)noc1C(=O)NCc1ccccc1 the results were HepG2 viability -31%, DT40 TDP1 CPT 18µM*, DT40 TDP1 no CPT inconclusive, TGFb inhibitor -24% and IL1B secr inh 13.
`CC(=O)Nc1ccc(NC(=O)CSc2nc(=O)n(Cc3cccnc3)c3c2CCC3)cc1` gave HepG2 viability -1%, DT40 TDP1 CPT 0%, DT40 TDP1 no CPT -4%, TGFb inhibitor -3% and IL1B secr inh 0.
Screening COc1ccc(NC(=O)CSC2=C(C#N)C(c3ccco3)C(C(=O)Nc3nc4ccccc4s3)=C(C)N2)cc1 (stereo unspecified) returned HepG2 viability -4%, DT40 TDP1 CPT inconclusive, DT40 TDP1 no CPT inconclusive, TGFb inhibitor -26% and IL1B secr inh 32.
Screening NCCCn1c(C(=O)c2cc(Cl)c(N)c(Cl)c2)c2ccc(C(F)(F)F)cc2[n+]1[O-] returned HepG2 viability -54%, DT40 TDP1 CPT inconclusive, DT40 TDP1 no CPT 18µM*, TDP1 block 6%, TGFb inhibitor -38% and IL1B secr inh inconclusive.
`O=C(Nc1ccc(-c2nc3ccccc3[nH]2)cc1)c1ccccc1NS(=O)(=O)c1ccc(F)cc1` gave HepG2 viability -18%, DT40 TDP1 CPT -4%, DT40 TDP1 no CPT -26%, TDP1 block 4%, TGFb inhibitor inconclusive and IL1B secr inh 0.
NS(=O)(=O)c1ccc(CNC(=O)c2ccncc2)cc1 was read as HepG2 viability 10%, DT40 TDP1 CPT 3%, DT40 TDP1 no CPT 17%, TDP1 block 3%, TGFb inhibitor -3% and IL1B secr inh 13.
`O=C(COc1ccc([N+](=O)[O-])cc1)NNC(=O)Nc1ccccc1F` gave HepG2 viability 2%, DT40 TDP1 CPT -14%, DT40 TDP1 no CPT 18%, TDP1 block 5%[56.1 µM], TGFb inhibitor -1% and IL1B secr inh 11.
Screening COc1ccc(NC(=O)C(NC(=O)c2ccc(C)cc2)c2ccccc2)cc1 (stereo unspecified) returned HepG2 viability -39%, DT40 TDP1 CPT -15%, DT40 TDP1 no CPT 9%, TDP1 block 8%, TGFb inhibitor inconclusive and IL1B secr inh 0.
Screening CN(C)c1ccc(-c2nn3c(-c4cc(-c5ccccc5)n[nH]4)nnc3s2)cc1 returned HepG2 viability 2%, DT40 TDP1 CPT 5µM*, DT40 TDP1 no CPT 3.2µM*, TDP1 block -1% and TGFb inhibitor inconclusive.

Screens (PubChem BioAssay)
